Test results reported in the supplement of paper PMC3334620.
The full ranking holds about 33,000 sequences; the median of “E-score (-0.5 to 0.5)” is about -0.012, and the highest 2% start at about 0.29. The list comes from a sample in which the highest values are over-represented; it also holds similar and randomly drawn sequences.

target: T1, Ybr033w (UniProt P38073); test: PBM E-score (8-mer binding enrichment) (E-score (-0.5 to 0.5)); higher = stronger / more preferred TF binding; conditions: protein concentration: 200 nM; construct: GST-full length
T1 sequence: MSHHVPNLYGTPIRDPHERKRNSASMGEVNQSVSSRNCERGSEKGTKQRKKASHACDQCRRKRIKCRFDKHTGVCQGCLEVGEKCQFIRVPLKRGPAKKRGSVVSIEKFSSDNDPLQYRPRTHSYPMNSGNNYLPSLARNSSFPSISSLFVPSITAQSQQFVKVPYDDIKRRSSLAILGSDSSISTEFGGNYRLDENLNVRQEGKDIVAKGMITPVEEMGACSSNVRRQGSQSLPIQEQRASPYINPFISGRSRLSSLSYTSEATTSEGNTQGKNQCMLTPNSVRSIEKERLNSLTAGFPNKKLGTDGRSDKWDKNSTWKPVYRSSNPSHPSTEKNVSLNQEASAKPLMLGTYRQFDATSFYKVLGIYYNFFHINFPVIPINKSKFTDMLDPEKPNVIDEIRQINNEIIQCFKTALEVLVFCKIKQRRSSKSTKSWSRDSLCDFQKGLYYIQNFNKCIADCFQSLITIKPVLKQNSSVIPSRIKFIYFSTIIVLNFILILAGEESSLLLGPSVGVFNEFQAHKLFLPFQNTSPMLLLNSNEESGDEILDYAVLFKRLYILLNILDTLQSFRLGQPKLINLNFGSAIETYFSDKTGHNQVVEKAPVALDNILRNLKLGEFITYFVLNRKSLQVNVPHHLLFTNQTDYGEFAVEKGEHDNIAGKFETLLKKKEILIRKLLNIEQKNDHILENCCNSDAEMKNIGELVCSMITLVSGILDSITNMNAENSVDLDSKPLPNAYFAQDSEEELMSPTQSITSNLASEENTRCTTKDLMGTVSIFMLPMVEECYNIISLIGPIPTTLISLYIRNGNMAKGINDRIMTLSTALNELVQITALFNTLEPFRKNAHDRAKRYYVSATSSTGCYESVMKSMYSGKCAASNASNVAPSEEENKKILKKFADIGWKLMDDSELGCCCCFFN
Summary of the method: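 PURExpress in vitro transcription/translation supplied GST-tagged yeast transcription factors, either full-length or DNA-binding domain. Applied at about 100-200 nM to universal all-10-mer Agilent arrays double-stranded by primer extension, the bound protein was detected with fluorescent anti-GST. E-scores, modified Wilcoxon-Mann-Whitney statistics, were given by the Universal PBM Analysis Suite to ungapped eight-base words pooled with their reverse complements after masliner normalisation.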

Sequence | PBM E-score
TTACCTAA | 0.156
GGGATCAA | 0.242
CCACGCTC | -0.126
CTCTATTA | 0.152
GACTGTTA | 0.0926
AAGATTTC | 0.169
CAAGCGTA | 0.093
CACATCAA | 0.127
GGGGGAAA | -0.124
AGATTAAT | 0.284
AGGTCTGC | -0.104
CCCTTACC | -0.131
CTAAAAAA | 0.267
GCCGCTAC | -0.121
GGGTATGA | 0.0197
CGGAGGGA | -0.057
GATTAAAA | 0.311
AGCAATGA | 0.13
AAATATAA | 0.305
ATATTTTG | 0.234
GAATAATC | 0.379
CCTGCAAC | -0.034

Sequence | PBM E-score
AAGGAAAA | 0.398
ACGCAACG | 0.0621
AGCGATTG | -0.0938
AACAATTG | 0.115
CGTATTTC | 0.0631
CCCCAAAC | -0.101
GAATTAAA | 0.149
ATACAAGC | 0.209
ACCATCTA | 0.0217
AAGATTAC | 0.101
CACGGTTC | -0.265
AGATTTTC | 0.322
TAAGTGAA | 0.293
ATTAAGTG | 0.167
ACGGAATA | 0.351
GCTGAGGA | -0.194
GATATTAC | 0.31
CCCCTTCG | -0.317
GCGCGCGC | 0.334
ACAAGTTA | 0.185
CATTTAAA | 0.21
GCATAATA | 0.198

Sequence | PBM E-score
CTGGCAGA | -0.00651
CATACAAA | 0.246
AATATTTA | 0.318
CCTGCTCA | -0.156
GATTTACA | 0.297
AATAGGAT | 0.295
TAAAGTTA | 0.358
GAGCCAAA | -0.113
AGCTAAGG | -0.119
AGGGATCA | 0.169
GGGATTGA | -0.148
TCATCGGA | 0.109
CCAAATTA | 0.269
ATCCATGC | 0.0934
GCTATTCC | -0.0267
AGGATAAG | -0.0801
ATGTTCCG | 0.458
ACCTACTC | -0.0816
CTATCAGA | -0.0376
ATACAATA | 0.332
CAAGAACC | 0.137
AAATATAG | 0.305

Sequence | PBM E-score
GATAAATC | 0.304
TCAAATAA | 0.202
AGCAAAAT | 0.2
AAGTAATT | 0.331
GAAGAGCC | -0.13
CGACAAAC | 0.0224
AATTATAA | 0.253
CACGAGTA | 0.0368
CGTCTGTA | -0.11
TAGGAGGA | 0.0316
CACAATTC | 0.16
ATAATCAG | 0.092
ATCCGCTC | -0.102
ATTTCCGA | 0.247
ATTAAAAG | 0.223
CCGGATCA | 0.345
TGGATAAA | 0.391
AATTGTTG | 0.114
GTATGATA | 0.234
GATAAGTA | 0.205
TGATAAAA | 0.299
ATTGCCAA | -0.00029
